Assay results published in article PMC10668032, “Altered binding affinity of SIX1-Q177R correlates with enhanced WNT5A and WNT pathway effector expression in Wilms tumor”.
The full ranking holds about 33,000 sequences; the median of “e-score” is about -0.05, and the highest 2% start at about 0.38. The entries come from a sample that favours the highest values as a whole.

Target: T1, SIX1-Q177R homeodomain (human, UniProt Q15475 108-198, Q177R)
T1 sequence: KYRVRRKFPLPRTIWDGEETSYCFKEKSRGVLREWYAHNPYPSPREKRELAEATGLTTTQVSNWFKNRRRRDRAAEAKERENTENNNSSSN
Assay: universal protein binding microarray; Universal all-10-mer PBM (8x60K, AMADID 030236), 300 nM GST-tagged protein, Alexa Fluor 488 anti-GST; buffer, salt, pH and temperature not stated (as in Berger); high values mean tight binding
Settings: protein: ivt; tags: N-terminal GST; dsDNA, one strand shown
Outline: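 Homeodomains fused to GST were made by in vitro transcription/translation and measured by anti-GST western blot with a recombinant GST standard curve. At 300 nM final concentration, they were applied in duplicate to universal 'all 10-mer' protein binding microarrays (8×60K format).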

Sequence	binding signal [E-score]
ACGTGTAC	0.387 ± 0.0177
GACACTCC	0.43377 ± 0.000417
CACCCGGC	0.36 ± 0.0229
GGTGCTCA	0.25 ± 0.046
ATACCGCG	0.238 ± 0.0151
CACAGTGG	0.16 ± 0.0343
CGGATAAC	0.213 ± 0.00738
CGAGTACC	0.168 ± 0.00651
GATCCCTA	0.24 ± 0.0333
CTTAACAC	0.435 ± 0.00897
CCCCCTAC	0.267 ± 0.031
AACAAGGG	0.177 ± 0.0185
AGGTGCGG	0.187 ± 0.0153
ACACGCGC	0.363 ± 0.0139
ACCCTCGT	0.1905 ± 0.000806
GTCAAACA	0.1886 ± 0.00104
GTCTACAC	0.42 ± 0.0105
GGTTACAC	0.4536 ± 0.000905
CTGGAGTC	0.1843 ± 0.00156
ATTGACAC	0.438 ± 0.0129
ACACGCTC	0.384 ± 0.0032
CTGAGGTA	0.185 ± 0.0187
CACTTCAA	0.265 ± 0.016
CACCGGCC	0.251 ± 0.0167
GGTGTTTA	0.4563 ± 0.00286

Sequence	binding signal [E-score]
ACCCCACG	0.267 ± 0.00597
CCGATCCC	0.221 ± 0.00253
CGCCCAGC	0.161 ± 0.0486
GTCACCGA	0.175 ± 0.0101
GGTATACC	0.303 ± 0.0126
CGACCCCG	0.255 ± 0.0544
AGTGTAGA	0.369 ± 0.0196
AGACACCG	0.468 ± 0.0126
CACGCGAC	0.26 ± 0.00798
ATGCACAC	0.289 ± 0.00704
ACACTCAC	0.39 ± 0.00873
TACTGATA	0.192 ± 0.0304
CCACCTAC	0.17 ± 0.0551
AGTGTTTA	0.296 ± 0.0461
AATGCACC	0.162 ± 0.026
GGTGTGCA	0.391 ± 0.0295
CGGTGCGC	0.221 ± 0.0195
CGGGGGTC	0.314 ± 0.0405
CCACCCCA	0.267 ± 0.0424
CAACACCG	0.46689 ± 0.000212
ACACTAAG	0.337 ± 0.0137
AGCACACG	0.257 ± 0.015
CACCAACG	0.335 ± 0.0249
AGAAAACA	0.192 ± 0.0184
AGTGTTTG	0.336 ± 0.0138

Sequence	binding signal [E-score]
CCCGCGTC	0.193 ± 0.0507
ACACTATG	0.328 ± 0.0294
ATCCCCCA	0.24 ± 0.0099
CCGACACA	0.295 ± 0.0445
ACCCTAAG	0.1853 ± 0.00154
GGCGTTAC	0.154 ± 0.00446
CCATACCC	0.218 ± 0.00536
AGGTATCA	0.324 ± 0.0386
CACCAAGC	0.26 ± 0.0355
CACCCGAG	0.297 ± 0.0235
CGTTTACA	0.154 ± 0.0251
AAGGGATC	0.194 ± 0.0447
AGTGACCC	0.234 ± 0.019
AGGGGTTC	0.193 ± 0.0251
CGGATCAG	0.174 ± 0.00822
ATCCGAGG	0.1653 ± 0.000757
AGTACACC	0.4815 ± 0.00102
ACACTACC	0.421 ± 0.00623
ACGGTGCA	0.2931 ± 0.00041
ACCTCGGG	0.273 ± 0.0151
AGGTGTCA	0.4862 ± 0.000651
CTTTACAC	0.431 ± 0.0203
CGATCCAC	0.2384 ± 0.00175
AGGGGTAC	0.273 ± 0.0106
CCGCGAAA	0.167 ± 0.0237

Sequence	binding signal [E-score]
ATACGGTG	0.276 ± 0.0116
CACGGTGG	0.26 ± 0.0142
ACGCCTCA	0.165 ± 0.0291
CACCGGTG	0.418 ± 0.0109
ACCCTCCA	0.175 ± 0.00491
CACTATAA	0.253 ± 0.0572
CTTTACCC	0.171 ± 0.0198
CCAAGCGG	0.162 ± 0.00467
AAGGGTGT	0.4645 ± 0.00313
CCCTAACA	0.181 ± 0.028
ACATGACA	0.179 ± 0.0207
GCACACCC	0.396 ± 0.0314
GAGTATCC	0.199 ± 0.0139
CCCACCCC	0.304 ± 0.0356
ACCGAGTG	0.363 ± 0.0115
GATACCGC	0.293 ± 0.00845
CGGGGATC	0.212 ± 0.00313
ACGGTGCT	0.179 ± 0.0133
ATTCGGGG	0.1763 ± 0.00138
CACCATAC	0.3492 ± 0.0017
ACCCCTTG	0.237 ± 0.00827
ACAAGGGG	0.185 ± 0.0199
ATACCACG	0.216 ± 0.0275
CCGGTATA	0.183 ± 0.0142
CCCGCACA	0.228 ± 0.0266

Sequence	binding signal [E-score]
TACACGCA	0.406 ± 0.0157
ACAGTACA	0.203 ± 0.0245
CGGTGCCA	0.19 ± 0.0233
GAACACCA	0.4685 ± 0.000778
ACGGGGTA	0.233 ± 0.00738
ACCCCTCG	0.3069 ± 0.00276
AATACACG	0.379 ± 0.0262
ACGGTGTC	0.4875 ± 0.00246
ATACCCAG	0.274 ± 0.0157
GCGTAACA	0.199 ± 0.0107
AGGATACT	0.167 ± 0.0416
ACACCAGA	0.472 ± 0.00546
AGAGACAC	0.411 ± 0.00648
ACACTCAT	0.388 ± 0.0116
CACACATA	0.15 ± 0.0738
AGGGTATC	0.363 ± 0.0101
ACCAACGC	0.246 ± 0.0108
CGGATCCA	0.232 ± 0.0264
CACCCATC	0.277 ± 0.0196
ACCCGCGA	0.239 ± 0.0203
GTGCACAC	0.271 ± 0.021
CGCCGGCG	0.192 ± 0.0602
CAAGTACA	0.207 ± 0.0357
ACCGCGAA	0.1607 ± 0.000856
CGACTCCC	0.263 ± 0.056

Sequence	binding signal [E-score]
ATGGAGTC	0.232 ± 0.0246
ACTGCGTG	0.29 ± 0.0171
CGTGTAAC	0.43 ± 0.0129
GGGGGATA	0.2 ± 0.0198
CGCGCACC	0.193 ± 0.014
CGTGTAAA	0.435 ± 0.0253
CCCCAATA	0.153 ± 0.00289
CACACCAC	0.442 ± 0.00998
CCACTCGC	0.222 ± 0.00987
GTGTAAGA	0.411 ± 0.0296
TGTCTAAA	0.199 ± 0.0261
CACCCACG	0.275 ± 0.0113
TCGGTGCA	0.232 ± 0.0114
GACACAAA	0.224 ± 0.11
ATTAGGTG	0.296 ± 0.00518
AGTCAGAG	0.156 ± 0.0606
ATAGACAC	0.428 ± 0.0191
GTGTTCGA	0.409 ± 0.0112
AGGCAGGA	0.158 ± 0.0089
TGACCCCA	0.279 ± 0.0177
ACTCCCCA	0.163 ± 0.025
TACACGGA	0.402 ± 0.00597
AACGTGTG	0.154 ± 0.0123
GGGGTTGA	0.2 ± 0.025
ATCCCCCG	0.266 ± 0.0176

Sequence	binding signal [E-score]
GGGTACAC	0.443 ± 0.0111
GAGAACAC	0.3811 ± 0.000742
GACACACC	0.422 ± 0.0192
AAGCACAC	0.276 ± 0.0054
CTAAAACA	0.211 ± 0.0343
CCGTGACA	0.307 ± 0.00911
TGTATCAA	0.158 ± 0.0316
AACACGCG	0.36 ± 0.0195
CCCTCTGA	0.153 ± 0.0264
CGCTACAC	0.4023 ± 0.0021
GAGTGCTA	0.152 ± 0.00664
AGGTAGTG	0.2489 ± 0.00187
CATCCGGG	0.156 ± 0.00322
GTCGGATA	0.292 ± 0.00296
AAAGTGTC	0.36 ± 0.0233
GAGACCCC	0.225 ± 0.0263
ACTCCGCA	0.225 ± 0.0283
CCAACTAG	0.223 ± 0.00917
CACCAGCG	0.22 ± 0.0046
ACACGGAG	0.369 ± 0.00835
ACCAGTGA	0.189 ± 0.0202
ACTCCGCT	0.185 ± 0.0321
CCACACGG	0.197 ± 0.0212
ACACCGGA	0.476 ± 0.00539
